# Experimental data from PubChem BioAssay AID1259310 (The Scripps Research Institute Molecular Screening Center, 2017).
# Hit rate of the full screen: of about 650,000 compounds, about 850 (0.13%) were called active. Many of the other results were omitted from the sample, so actives are more common in it than they were. A number with no mark means an inactive call. Rule as the data show it: active = normalized activity above about 1.9%; inactive = the rest.
# Target: F-box/WD repeat-containing protein 7 (Homo sapiens) (UniProt Q969H0)
# Sequence (Q969H0 whole entry, looked up): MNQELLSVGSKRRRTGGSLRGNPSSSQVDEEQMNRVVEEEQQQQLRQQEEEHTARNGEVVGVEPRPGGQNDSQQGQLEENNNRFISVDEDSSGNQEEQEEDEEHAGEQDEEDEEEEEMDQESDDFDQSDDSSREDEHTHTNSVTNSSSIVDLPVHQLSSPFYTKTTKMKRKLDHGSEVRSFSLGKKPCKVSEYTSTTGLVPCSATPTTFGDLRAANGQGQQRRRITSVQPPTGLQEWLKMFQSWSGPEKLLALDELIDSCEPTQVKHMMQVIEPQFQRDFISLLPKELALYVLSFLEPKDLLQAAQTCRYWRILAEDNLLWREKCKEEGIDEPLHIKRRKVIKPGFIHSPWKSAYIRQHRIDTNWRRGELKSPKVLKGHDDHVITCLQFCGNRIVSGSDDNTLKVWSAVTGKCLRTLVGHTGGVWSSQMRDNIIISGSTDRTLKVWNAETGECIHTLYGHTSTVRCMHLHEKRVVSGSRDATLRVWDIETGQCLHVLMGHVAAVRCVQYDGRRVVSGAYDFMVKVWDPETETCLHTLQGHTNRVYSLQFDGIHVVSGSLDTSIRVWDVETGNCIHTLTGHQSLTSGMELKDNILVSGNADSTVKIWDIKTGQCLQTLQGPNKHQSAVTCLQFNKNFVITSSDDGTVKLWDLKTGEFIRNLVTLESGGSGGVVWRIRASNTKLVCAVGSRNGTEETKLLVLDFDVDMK
# Test: FBW7 E3 ligase activators, primary screen, biochemical, AlphaScreen, human (AID 1259310);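 also: purified mutant Fbw7 with reduced substrate affinity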
# Settings: AlphaScreen FBW7–phospho-cyclin E peptide binding, activator screen; at 26.1 µM; active compounds read high
row,SMILES,normalized activity (activation)
1,CC(C)N(Cc1ccccc1)C(=O)c1cc2c(=O)n3ccccc3nc2n1C,0.69%
2,O=C(CN(c1ccccc1)S(=O)(=O)c1ccccc1[N+](=O)[O-])N/N=C/c1ccco1,2.75% (active)
3,CC(C)c1ccc(OCC(=O)N/N=C/c2cccnc2)cc1,-0.04%
4,COc1nc(N=C(N)N)nc2c(C)cccc12,-0.06%
5,O=c1[nH]c(C2COc3ccc(F)cc3C2)nc2ccc(-c3cn[nH]c3)cc12 (configuration not stated),-0.05%
6,Fc1ccc(Nc2nc(NCC3CCCO3)c3ccccc3n2)cc1 (configuration not stated),-0.11%
7,Oc1ccccc1-c1nc(-c2cccc(C(F)(F)F)c2)c(-c2ccccc2)[nH]1,0.23%
8,COc1ccccc1C1N(Cc2ccccc2)CCN1Cc1ccccc1,0.1%
9,CSCCNC(=O)CCc1nnc(C2(c3ccc(Cl)cc3)CCC2)o1,0.03%
10,CCOC(=O)c1cnc2cc(C(F)(F)F)ccc2c1Nc1ccccc1F,-0.08%
11,N/C(=N\OC(=O)CCCOc1ccc(Cl)cc1Cl)c1nonc1N,4.98% (active)
12,COc1ccc(-c2cc(NCCOc3ccccc3)nc(N)n2)cc1,0.12%
13,C[C@@H](c1ccccc1)n1c(=O)[nH]c2ncc(-c3ccccc3)nc21,0.05%
14,CCN(Cc1ccccc1)C(=O)c1cc2c(=O)n3cccc(C)c3nc2n1C,3.93% (active)
15,Cc1ccc2c(c1)N(CC(=O)NC1CC1)C(=O)CO2,-0.26%
16,Cc1cc(S(=O)(=O)Nc2ccc(Br)cc2)c(C)c(S(=O)(=O)c2ccc(Cl)cc2)c1,0.11%
17,CN(C)CCNC(=O)c1ccc(-c2cnc3c(NCc4ccc(F)cc4)nccn23)cc1,-0.01%
18,Cc1ccccc1Nc1nc(-c2c(C)nc3ncccn23)cs1,0.01%
19,CCOc1ccc(C(=O)Nc2ccccc2I)cc1[N+](=O)[O-],-0.08%
20,Cc1ccc(CN2CCN(CC(=O)NCc3ccccn3)C2=O)cc1,-0.27%
21,CCOC(=O)CC(C(C)C)N(Cc1ccc(F)cc1)C(=S)Nc1cccc(C)c1 (configuration not stated),0.07%
22,Cc1cc(NCCN2CCCCCC2)n2c(nc3ccccc32)c1C#N,2.12% (active)
23,O=C(O)CCCN1C(=O)C(=O)/C(=C(\O)c2ccccc2)C1c1cccc(F)c1 (configuration not stated),-0.31%
24,Cc1ccc(-c2csc(/C(C#N)=C/c3ccccc3[N+](=O)[O-])n2)cc1,-0.09%
25,Cc1cc(C)nc(/N=C(\N)N2CCOCC2)n1,0.35%
26,COc1cccc(-c2nc(-c3ccccc3)c(-c3ccccc3)[nH]2)c1O,-0.07%

row,SMILES,normalized activity (activation)
1,Cc1ccc(C(C)C)c(OCC(=O)Oc2ccc3c(c2)oc(=O)c2ccccc23)c1,-0.05%
2,c1cnc(Sc2nnc3ccccn23)nc1,0.1%
3,COc1cc(OC)c(C2Nc3cccc4cccc(c34)N2)cc1OC,1.96% (active)
4,COc1cccc(OC)c1C(=O)OCC(=O)NC1CCCCC1C (configuration not stated),-0.19%
5,CCOc1ccc(Nc2nc(C)c([N+](=O)[O-])c(Nc3ccc(OC)cc3)n2)cc1,-0.11%
6,CCC1(C)OC(=O)N(C)C1=O (configuration not stated),2.13% (active)
7,COc1ccc(CC(=O)NNC(=O)c2ccccc2Cl)cc1,-0.11%
8,NC(=O)CN(c1ccccc1)S(=O)(=O)c1ccccc1[N+](=O)[O-],-0.14%
9,Cc1ccc(C(=O)NC(C)C(c2cccs2)N2CCN(C)CC2)cc1 (configuration not stated),-0.03%
10,COCc1cc(C)nc(OCC(=O)c2ccccc2)c1C#N,0.04%
11,COc1ccccc1-c1cnc2c(NCc3cccs3)nccn12,-0.21%
12,CC(=O)N(C)c1nc(-c2cccc(N(C)C)c2)ccc1C(=O)NC1CCCCC1,1.86% (active)
13,CCCCOC(=O)C1=C(C)N(C)C(=O)NC1c1cc(Cl)c(O)c(OC)c1 (configuration not stated),-0.11%
14,Cc1noc(C)c1-c1nc(N)c2ncn(-c3ccccc3)c2n1,-0.05%
15,O=C(COc1cccc([N+](=O)[O-])c1)N/N=C/c1ccc(O)c([N+](=O)[O-])c1,-0.11%
16,CNc1cc(-c2ccnc(Nc3ccc(-n4cnc(C)n4)cc3)c2)no1,0.51%
17,CCC(C)(C(=O)Nc1ccc2c(c1)OCCO2)N(Cc1ccco1)C(=O)c1ccccc1O (configuration not stated),-0.01%
18,NC(=O)c1ccccc1NC(=S)NC(=O)/C=C/c1cccc([N+](=O)[O-])c1,0.01%
19,C=CCn1c(=NC(=O)c2ccccc2[N+](=O)[O-])sc2cc(S(N)(=O)=O)ccc21,0%
20,O=C(COC(=O)c1ccccc1F)NCc1ccco1,-0.11%
21,O=C(COc1ccc(Cl)cc1)NNC(=O)C(Cc1ccccc1)N1C(=O)c2ccccc2C1=O (configuration not stated),0.06%
22,Cc1cccc(C)c1NC(=O)C(=O)NCCCO,0.01%
23,CCOC(=O)C1=C(C)NC(=S)NC1c1cc(OC)ccc1O (configuration not stated),0.11%
24,COc1ccc(C(c2nnnn2C(C)(C)C)N2CCN(c3ccccc3)CC2)cc1 (configuration not stated),0.3%
25,O=[N+]([O-])c1ccc(S(=O)(=O)NCCc2ccccc2)cc1,0.18%
26,O=C(c1cnsc1)N1CCC(c2[nH]ncc2-c2ccncc2)CC1,2.18% (active)
